# TDP1 cell CPT = DT40-hTDP1 cell growth loss with CPT; Potency, µM (highest dose often 46.2 µM), for the others: top-dose activity change, negative = growth inhibition, hits mostly inhibitors; 420,000 tested, 12% active; AID 686979; chicken DT40 Tdp1-/-;hTDP1 cells + 20 nM CPT, ATP luminescence, 48 h; note: potency is the fitted concentration of half-maximal effect; % is set by controls: 0 for no effect and ±100 for the full control effect; nearly all actives have a fitted effect of over 55% in size
#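 Chicken DT40 Tdp1-/- cells stably complemented with human TDP1 were seeded at 400 cells/well in medium containing 20 nM camptothecin, exposed to pin-transferred compounds, and grown at 37 °C for at least 48 hr. Viability was read as ATP luminescence.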
# TDP1 cell noCPT = qHTS for Inhibitors of human tyrosyl-DNA phosphodiesterase 1 (TDP1): qHTS in cells in absence of CPT. 420,000 tested, 15% active. DT40 Tdp1-/- hTDP1 cells, no CPT, ATP luminescence, 48 h. Potency, µM (top dose mostly 46.2 µM), inactives show at the top dose activity change, negative = growth inhibition, hits mostly inhibitors; note: potency is the fitted concentration of half-maximal effect; % is set by controls: 0 for no effect and ±100 for the full control effect; nearly all actives have a fitted effect of over 55% in size
#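 Chicken DT40 Tdp1-/- cells complemented with human TDP1, screened without camptothecin (DMSO vehicle only), 400 cells/well. Compounds pin-transferred, cells incubated at 37 °C for at least 48 hr. Growth read as ATP-dependent luminescence (CellTiter-Glo, 30 min at RT).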
# TDP1 block = TDP1 (human) enzyme inhibition | 350,000 tested, 0.28% active | recombinant TDP1, AlphaScreen DNA substrate cleavage | Q9NUW8 | AID 485290 | Potency, µM (highest dose often 130 µM), inactives show top-dose activity change, negative = inhibition, actives largely listed as inhibitors; note: potency is the fitted concentration of half-maximal effect; % is set by controls: 0 for no effect and ±100 for the full control effect; nearly all actives have a fitted effect of over 40% in size
# Target sequence (Q9NUW8 whole entry, looked up): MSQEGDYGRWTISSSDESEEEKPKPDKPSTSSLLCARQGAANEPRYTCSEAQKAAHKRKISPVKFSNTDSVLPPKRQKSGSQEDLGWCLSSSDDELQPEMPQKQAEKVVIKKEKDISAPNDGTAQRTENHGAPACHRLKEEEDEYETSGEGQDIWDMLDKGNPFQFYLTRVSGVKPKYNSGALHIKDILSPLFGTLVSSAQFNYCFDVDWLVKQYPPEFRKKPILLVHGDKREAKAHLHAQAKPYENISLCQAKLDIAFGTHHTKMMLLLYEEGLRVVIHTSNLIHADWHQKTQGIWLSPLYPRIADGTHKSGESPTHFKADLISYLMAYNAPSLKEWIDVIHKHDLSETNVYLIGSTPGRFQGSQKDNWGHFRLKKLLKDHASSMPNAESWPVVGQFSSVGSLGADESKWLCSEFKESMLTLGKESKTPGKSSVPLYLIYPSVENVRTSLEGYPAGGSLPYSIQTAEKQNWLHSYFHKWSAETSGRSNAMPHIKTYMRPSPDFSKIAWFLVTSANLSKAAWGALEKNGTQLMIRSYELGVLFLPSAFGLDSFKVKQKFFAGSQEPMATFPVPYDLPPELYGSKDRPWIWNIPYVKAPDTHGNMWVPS
#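 Signal: AlphaScreen proximity between streptavidin donor and anti-FITC acceptor beads on intact substrate. Reaction: Tdp1 1 nM, substrate 15 nM final, 5 min RT after 15 min compound preincubation.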
# HepG2 tox = kills HepG2 cells in TGF-b inhibitor counter-screen | HepG2 CAGA-GFP viability, ATP luminescence, 18 h | Potency, µM (series often up to 46.1 µM), without a hit: top-dose activity change, negative = cytotoxicity, hits mostly cytotoxic | 410,000 tested, 0.76% active | AID 588856; note: potency is the fitted concentration of half-maximal effect
#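 CellTiter-Glo luminescence gave cytotoxicity after 18 hours at 37 degrees C. The cells were HepG2 CAGA-GFP in 1% FBS DMEM, stimulated with 500 pg/mL TGF-beta after compound addition. %Activity was normalised to no-cell wells (complete cell-killing) and DMSO (no toxicity), and curves were fitted and classified.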
# TGFb inhibitor = blocks TGF-b signaling | HepG2 CAGA-GFP TGF-b/SMAD3 reporter, GFP fluorescence, 18 h; TGF-beta stimulated, 500 pg/mL final | Potency, µM (titrated, usually from 46.1 µM), inactives show top-dose activity, negative = inhibition, usual class: inhibitors | 410,000 tested, 1.2% active | AID 588855; note: potency is the fitted concentration of half-maximal effect; % is set by controls: 0 for no effect and ±100 for the full control effect; nearly all actives have a fitted effect of over 65% in size
#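 TGF-beta reporter screen: HEPG2 CAGA-GFP, 1% FBS, 500 pg/mL TGF-beta final, 18 h; per-cell GFP summed per well; curves fitted and categorized by class.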
# IL1B secr inh = blocks inflammasome-driven IL-1 beta release; THP-1 LPS/ATP IL-1B secretion, AlphaLISA, 16 h; active compounds read low; activity change, % at 57.5 µM; 360,000 tested, 4.7% active; AID 743279; in the data active = activity change below about -50%; inconclusive = mostly about -30% to -49%; note: % is set by controls: 0 for no effect and ±100 for the full control effect
#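 THP-1 cells pretreated 1 hr with compounds (up to 57.5 uM final), then stimulated with LPS (250 ng/mL final) plus ATP (1.25 mM final); secreted IL-1B measured by AlphaLISA after 16 hr, decreased signal indicating inhibition.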
# The depositor's hits bear a star; ? = inconclusive; · = no result shown; [ ] = another dose, or the depositor's remark. Hits are enriched below; roughly 19% of the tested compounds scored in any of these assays. Unless noted, calls come from the whole dose curve; as a rule, active = well fitted curve in the direction sought with a large enough effect; inconclusive = small, poorly fitted or top-dose-only effect, or another doubt; inactive = no such curve, though single readings can be large; an effect the other way counts as inactive or inconclusive.
SMILES,TDP1 cell CPT,TDP1 cell noCPT,TDP1 block,HepG2 tox,TGFb inhibitor,IL1B secr inh
O=C(O)c1ccccc1SCC(=O)N1c2ccccc2Sc2ccccc21,-13%,-3%,8%,5%,?,16
COc1cccc(-c2nc3cc4c(cc3cc2CN(C(=O)c2cccs2)C2CC2)CCC4)c1OC,?,16µM*,·,·,·,·
CN(C)c1ccc(C(O)P(=O)(OCc2ccccc2)c2ccc(N(C)C)cc2)cc1 (stereo not drawn),?,?,8%,-29%,-5%,-15
C[n+]1ccc(-c2ccccc2)c2ccccc21,2.3µM*,2.6µM*,2%,-18%,?,53
O=C1NCN(c2ccccc2)C12CCN(C(CCc1ccccc1)c1nnnn1C1CCCCC1)CC2 (stereo not drawn),?,?,·,-49%,13µM*,-56*
CCOP(=O)(OCC)c1nc(-c2cccc3ccccc23)oc1N1CCCCC1,21µM*,?,-1%,-97%,?,?
CN(C)c1ccc(C(O)P(=O)(OC2CCCCC2)OC2CCCCC2)cc1 (stereo not drawn),?,-30%,·,-34%,7%,-11
Cc1c(N=Nc2c(O)[nH]c(=S)[nH]c2=O)c(=O)n(-c2ccccc2)n1C,1%,8%,-2%,-12%,-3%,10
O=P(OC1CCCCC1)(OC1CCCCC1)C(O)c1ccc(Cl)cc1Cl (stereo not drawn),16µM*,21µM*,-5%,-22%,7%,?
CCOC(=O)[C@]12Cc3cc(C)ccc3[C@H]1N(Cc1ccccc1)C(=O)c1cc(F)c(F)cc12,21µM*,15µM*,·,·,·,·
COc1ccc2[nH]cc(CCN(C(C)C)C(C)C)c2c1,?,-28%[92.5 µM],·,·,·,·
CCCCNc1ccncc1S(=O)(=O)NC(=O)NC(C)C,18%,0%,2%,-2%,1%,24
CS(=N)(=O)CC[C@@H](N)C(=O)O (stereo partly drawn),·,·,11%[21 µM],·,·,·
CCN(CC)c1nc2ccccc2nc1C(=O)Nc1cccc(C(C)=O)c1,?,?,4%,-12%,-11%,·
CC1CCN(CC#CCOc2ccc(Cl)cc2)CC1,-24%,-6%,·,-31%,?,-4
CCCOc1ccc(C(=O)CCC(=O)NNC(=O)c2ccncc2)cc1,7%,8%,3%,6%,?,13
CN(C)C1(CNC(=O)Nc2ccc(Cl)c(Cl)c2)CCCCC1,?,?,·,16µM*,?,-72*
CC(=O)O[C@H]1C[C@H](O[C@H]2[C@@H](O)C[C@H](O[C@H]3[C@@H](O)C[C@H](O[C@H]4CC[C@@]5(C)[C@H](CC[C@@H]6[C@@H]5C[C@@H](O)[C@]5(C)[C@@H](C7=CC(=O)OC7)CC[C@]65O)C4)O[C@@H]3C)O[C@@H]2C)O[C@H](C)[C@H]1O[C@@H]1O[C@H](CO)[C@@H](O)[C@H](O)[C@H]1O,0.38µM*,0.34µM*,·,·,·,·
CC1(Cc2ccc(C(F)(F)F)nc2)C(=O)Nc2cc(-c3ccccc3Cl)ccc21 (stereo not drawn),16µM*,?,·,-21%,-13%,·
CCN(CC)C(=O)[C@@H]1C=C2c3cccc4[nH]cc(c34)C[C@H]2N(C)C1,40µM*,40µM*,·,·,·,·
O=C(Cn1c(NCCCl)nc2ccccc21)c1ccc(Br)cc1,?,?,·,-43%,-29%,-28
O=[N+]([O-])c1ccc2c3c(cccc13)CC2,·,·,14%,·,·,·
Cc1ccnc(NC(=O)Cn2c(=O)oc3cc(S(=O)(=O)N4CCCC4)ccc32)c1,-2%,1%,·,-48%,-26%,20
CCCCCCC(=O)CCCCCC/C=C/C[C@@H](O)[C@H](O)[C@@](N)(CO)C(=O)O,?,?,9%,·,·,·
O=C1NCN(c2ccccc2)C12CCN(C(CCc1ccccc1)c1nnnn1C1CCCC1)CC2 (stereo not drawn),?,?,·,-32%,11µM*,?
SMILES,TDP1 cell CPT,TDP1 cell noCPT,TDP1 block,HepG2 tox,TGFb inhibitor,IL1B secr inh
O=c1[nH]c(=S)[nH]c(O)c1/C=C1/C=c2ccccc2=N1,7.3µM*,8.2µM*,·,-42%,13µM*,-99*
CCN(C(=O)Cn1c(=O)oc2cc(S(=O)(=O)N3CCCC3)ccc21)c1cccc(C)c1,?,?,-3%,-26%,·,·
Cc1nc2ccc(Cl)cn2c1P(=S)(N1CCOCC1)N1CCOCC1,15µM*,?,-2%,3%,10%,27
Cc1ccc(-c2nnc(Nc3ccc(O)cc3)c3ccccc23)cc1S(=O)(=O)N1CCOCC1,?,16µM*,2%[2.28 µM],-10%,?,·
Cc1nc2cc(C(F)(F)F)ccc2n1C1CCN(Cc2nnnn2CCc2ccccc2)CC1,18µM*,13µM*,5%,-14%,?,?
Cc1ccc(NC(=O)C2C3CCCC2C3c2ccccc2)c(C)c1 (stereo not drawn),?,23µM*,-1%,12%,6%,-1
CCN(CC)C(=O)c1ccc(NC(=O)COc2ccc(-c3nn(C)c(=O)c4ccccc34)cc2)cc1,16µM*,?,1%,-13%,10µM*,5
COC(=O)C1=C(c2ccc(OC)c(OC)c2)C[C@@H]2CC[C@H]1N2C(=O)NCCc1ccccc1,-27%,?,-2%,0%,5%,25
c1cncc(CNCCc2ccc3c(c2)OCO3)c1,4%,-9%,4%,-8%,-11%,-6
S=P(c1ccccc1)(c1ccccc1)c1cnc2ccccn12,·,·,2%,·,·,·
COc1cccc(CNCCc2ccc(F)cc2)c1,?,?,·,-38%,-2%,-14
C[C@@H]([C@H](O)c1ccccc1)N(C)C,2%,-10%,·,·,·,·
CCCC1(CCC)C(=O)NC(=NCc2ccccc2)NC1=O,10µM*,13µM*,3%,-92%,?,21
COC(=O)C1=C(c2ccc3ccccc3c2)C[C@@H]2CC[C@H]1N2C(=O)NCCCOC(C)C,?,15µM*,1%,-16%,-28%,7
COc1cccc(-n2c(/C=C/c3ccc(O)c(O)c3)nc3ccccc3c2=O)c1,18%,?,-6%,-4%,88%,?
CC(C)NC(=O)N1CCC2(CCNCC2)CC1,6%,-12%,·,·,·,·
CCOC(=O)[C@]12Cc3c(cc(OC)c(OC)c3OC)[C@H]1N(C(C)C)C(=O)c1ccccc12,23µM*,15µM*,·,·,·,-114*
Cn1cccc1/C=C1\C(=O)NC(=O)N(Cc2ccccc2Cl)C1=O,5.8µM*,4.6µM*,2%,0%,4%,27
Nc1cc(Cl)c2nonc2c1[N+](=O)[O-],0.73µM*,0.65µM*,-8%,11µM*,?,-102*
COC(=O)C1=C(c2ccc(-c3ccccc3)c(F)c2)C[C@@H]2CC[C@H]1N2C(=O)NCc1cccc2ccccc12,23µM*,23µM*,1%,-14%,-4%,11
COc1ccc(C)cc1NC(=O)Cn1c(=O)oc2cc(S(=O)(=O)N3CCCCC3)ccc21,?,15µM*,-2%,-34%,-24%,·
Fc1ccc(C[n+]2c(-c3ccccc3)cc(-c3ccccc3)cc2-c2ccccc2)cc1,1.2µM*,0.58µM*,1%,-5%,?,0

# Bioassay records deposited in PubChem by National Center for Advancing Translational Sciences (NCATS).
